The list is not random: actives were taken first. Their share in the collection is about 1.6%.
KCNQ2 pot = KCNQ2 (rat) channel potentiation; O88943; CHO-K1 KCNQ2, FluxOR thallium flux fluorescence; hits give high values; B-score at 10 µM; 0.54% of 310,000 active; AID 2239;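 active = fluorescence ratio B-score at least 3 SD of library B-scores, with initial fluorescence B-score within 3 of them, cut at about 5.3 in these data; same plate scores as AID 2156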;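 also: B-score of peak minus minimum over baseline fluorescence ratio after K+ and Tl+ stimulus; positive B-score means potentiation of KCNQ2 with more thallium influx and brighter signal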
Target sequence (O88943 whole entry, looked up): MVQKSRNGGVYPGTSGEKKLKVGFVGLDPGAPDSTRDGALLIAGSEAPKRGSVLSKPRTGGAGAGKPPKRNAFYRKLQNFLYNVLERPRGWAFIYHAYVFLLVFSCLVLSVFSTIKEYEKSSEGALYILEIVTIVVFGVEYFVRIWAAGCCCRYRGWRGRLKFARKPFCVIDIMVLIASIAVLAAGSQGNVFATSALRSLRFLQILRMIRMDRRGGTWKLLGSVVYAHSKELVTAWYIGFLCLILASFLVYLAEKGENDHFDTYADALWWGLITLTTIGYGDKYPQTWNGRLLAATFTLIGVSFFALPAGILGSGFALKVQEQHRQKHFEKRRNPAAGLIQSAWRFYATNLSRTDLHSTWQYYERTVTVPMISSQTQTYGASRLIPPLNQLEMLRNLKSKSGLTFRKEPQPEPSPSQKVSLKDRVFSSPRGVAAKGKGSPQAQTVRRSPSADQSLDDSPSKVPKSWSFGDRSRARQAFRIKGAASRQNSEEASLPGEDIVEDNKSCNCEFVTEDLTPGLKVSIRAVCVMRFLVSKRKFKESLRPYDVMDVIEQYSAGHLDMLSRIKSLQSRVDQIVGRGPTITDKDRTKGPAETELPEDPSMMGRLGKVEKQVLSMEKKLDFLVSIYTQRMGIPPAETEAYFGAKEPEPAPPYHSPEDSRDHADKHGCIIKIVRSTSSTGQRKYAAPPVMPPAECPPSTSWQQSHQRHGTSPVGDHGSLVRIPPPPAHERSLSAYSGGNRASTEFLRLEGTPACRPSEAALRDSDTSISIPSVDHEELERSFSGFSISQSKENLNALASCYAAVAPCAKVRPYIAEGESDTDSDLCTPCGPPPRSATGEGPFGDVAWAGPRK
KCNQ2 inh = KCNQ2 (rat) channel inhibition | O88943 | CHO-K1 KCNQ2, FluxOR thallium flux, 20 min; hits give low values | B-score at 10 µM | 1.1% of 310,000 active;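 active = fluorescence ratio B-score at most minus 3 library SDs, with starting brightness B-score within 2 library SDs, cut at about -5.5 in these data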
Numbers without * were called inactive; i = inactive; . = no result shown.

SMILES	KCNQ2 pot	KCNQ2 inh
Cc1ccc(N(C(=O)Nc2ccccc2)C2=NCCC2)cc1	.	i
CC(=O)Nc1ccc(NC(=O)c2ccccc2N(C)S(=O)(=O)c2ccc(C)cc2)cc1	0.02	i
O=C(CNC(=O)c1nc[nH]c1C(=O)N1CCNCC1)OCc1ccccc1	0.18	i
O=C1NCCCc2c1oc1ccc(O)cc21	0.28	i
Cc1cc(OCC(=O)C(C)(C)C)c2c(-c3ccccc3)cc(=O)oc2c1	.	i
Cc1ccc(C)c2nc(SCC(=O)N3CCCc4ccccc43)c(C#N)cc12	-7.74	-7.74*
CC1CCN(c2cc(C#N)c(C#N)cc2[N+](=O)[O-])CC1	0.25	i
CCN(CC)c1nc2c(c(=O)[nH]c(=O)n2C)n1CCOc1ccccc1	1.26	i
Cc1cccc(C)c1OCC(=O)NCc1ccccc1	-6.38	-6.38*
CC(C)(C)c1oc(C(=O)O)cc1CN1CCOCC1	.	i
O=C(O)c1ccccc1Nc1cc(Cl)c2nonc2c1[N+](=O)[O-]	0.04	i
CC(C)(C)OC(=O)N1CCC[C@H]1c1nnc(SCc2c(F)cccc2Cl)o1	.	i
Cc1cccc(C)c1NC(=O)CN(C)C(=O)c1ccccc1C(=O)N(C)Cc1ccccc1	-6.6	-6.6*
CC(C)=CCN1CCN(Cc2ccc(C#CC(C)(C)O)s2)CC1CCO (stereo not given)	0.24	i
S=C(Nc1ccccc1)Nc1nccs1	6.55*	i
CC1(C)CC(=O)c2c(O)c(-c3ccccc3)c(=O)n(-c3ccccc3)c2C1	.	i
CCOC(=O)c1c(-c2ccccc2)oc2ccc(OCC)cc12	.	i
CCOc1cc(N2CCOCC2)c(OCC)cc1NC(=O)CN1CCC(Cc2ccccc2)CC1	6.14*	i
COc1ccc2oc(C(=O)N(Cc3ccco3)Cc3cccs3)c(C)c2c1	-5.77	-5.77*
O=C(Nc1ccccc1N1CCCCC1)c1ncoc1-c1cccc(F)c1	-5.8	-5.8*
CN(C)c1ccc(/C=C/c2nc3ccccc3c(=O)n2CCO)cc1	-5.95	-5.95*
COc1ccccc1OCC(=O)NCCSCc1cccc(Cl)c1	-6.4	-6.4*
CCOC(=O)NNC(=O)NCCCCCCNC(=O)NNC(=O)OCC	.	i
Cc1ccccc1OCCNCC(C)O (stereo not given)	.	i
CC1=Nc2ccccc2/C1=C/c1nc(-c2ccc(C)s2)oc1O	.	i
SMILES	KCNQ2 pot	KCNQ2 inh
O=C(C1=C[C@H](C2CCCCC2)C[C@H](OCc2ccc(CO)cc2)O1)N1CCOCC1	.	i
c1cncc(-c2nc(N3CCCCCC3)c3ccccc3n2)c1	-7.41	-7.41*
NC(=S)N/N=C/c1ccc(-n2nncc2-c2ccc(Cl)cc2)cc1	.	i
Cc1nc2c(c(C)nn2-c2ccccc2)c(C)c1CCC(=O)Nc1ccc(CN2CCCC2)cc1	-6.12	-6.12*
O=C(COC(=O)CNS(=O)(=O)c1ccc2ccccc2c1)Nc1ccccc1Sc1ccccc1	0.11	i
CCc1cc(SC#N)cc(C)c1N	.	i
COc1ccc(NC(=O)CSCC(=O)OCc2cccc(OC)c2OC)cc1	0.75	i
COc1ccc(C2/C(=C(/O)c3ccc(C)cc3)C(=O)C(=O)N2C)c(OC)c1 (stereo not given)	0.3	i
CCN1CCSc2ccc(C(=O)NCc3ccccc3Br)cc21	-6.14	-6.14*
O=[N+]([O-])c1cc2cccnc2c2ncccc12	.	i
COc1cc(OC)c(C2=NOC(C(=O)N3CCCc4ccccc43)C2)cc1Cl (stereo not given)	0.18	i
N#CCc1nc(-c2cc3ccccc3oc2=O)cs1	0.89	i
Cc1ccc(-c2nc3ccccc3c(C(=O)NCc3cccs3)c2C)cc1	-6.58	-6.58*
Clc1cccc(CSc2nnc(-c3ccccn3)n2Cc2ccco2)c1	-6.69	-6.69*
COCc1ccc(C(=O)N2CCCC(C(=O)c3ccc(SC)cc3)C2)o1 (stereo not given)	0.15	i
CC1(C)Cc2cccc(OCC(=O)Nc3ccc(S(N)(=O)=O)cc3)c2O1	0.91	i
CN(C)c1ccc(C(=O)Nc2nc3c(s2)CCCC3)cc1	.	i
COc1ccc(OCC(=O)Nn2c(-c3ccc(C)cc3)nc3ccccc3c2=O)cc1	.	i
COc1ccc(NC(=O)c2cc(C)nc3ccccc23)c(OC)c1	.	i
CCC(C)c1ccc(NC(=S)NCc2ccccc2OC)cc1 (stereo not given)	0.01	i
COc1ccc(C2CC(=O)c3cnc(NC(=O)c4cc(OC)cc(OC)c4)nc3C2)cc1 (stereo not given)	0.43	i
COC(=O)CSc1n[nH]c(-c2ccncc2)n1	0.64	i
CC(=O)Nc1ccc(S(=O)(=O)N2CCN=C2SCc2ccc([N+](=O)[O-])cc2)cc1	.	i
Nc1nc2c(Cl)cc(Cl)cc2s1	0.89	i
COc1ccc(NC(=O)C(Cc2cc(C)cc(C)c2)C(C)C(=O)O)cc1 (stereo not given)	0.41	i
SMILES	KCNQ2 pot	KCNQ2 inh
Cc1c(/C=N/O)c2ccccn2c1C=O	1.26	i
CC1CCN(c2cc(N)c(Cl)cc2[N+](=O)[O-])CC1	-6.47	-6.47*
CCOc1ccc(-c2nc(C#N)c(N3CCN(Cc4ccccc4)CC3)o2)cc1	-6.16	-6.16*
COCC1CCN(C(=O)c2cc(COc3ccc4c(c3)CCCC4)on2)C1 (stereo not given)	0.7	i
Cc1cccc(C(=O)NNC(=O)C(=O)NC(C)(C)C)c1	3.25	i
C=C(C)C1CCC(C)=C1COC(=O)Nc1ccccc1 (stereo not given)	-5.89	-5.89*
O=C(c1cccc(-c2nnc(-c3ccccc3)o2)c1)N1CCCCCC1	-5.81	-5.81*
Cc1cc(C)c(C#N)c(SCC(=O)C2CC2)n1	0.97	i
CCOC(=O)c1c(NC(=O)CSc2nnc3c(n2)[nH]c2ccccc23)sc2c1CCN(C)C2	.	i
Cc1ccc(NCc2nc3ccccc3n2C)c(C)c1	-6.62	-6.62*
Cc1ccc(S(=O)(=O)N2CCC(=O)N(C(COCc3ccc(C(F)(F)F)cc3)Cc3ccccc3)CC2)cc1 (stereo not given)	-6.07	-6.07*
O=C(C1=C[C@@H](c2ccc(Br)cc2)C[C@@H](OCCCCO)O1)N1CCN(Cc2ccc3c(c2)OCO3)CC1	-6.2	-6.2*
COc1cccc(NC(=O)C(c2ccccc2)N2CCCCC2)c1 (stereo not given)	.	i
Cc1ccc2nc(N/N=C/c3ccccc3C#N)nc(-c3ccccc3)c2c1	-6.03	-6.03*
N/C(=N\c1nc2c(c(=O)[nH]1)CCCC2)Nc1ccccc1Sc1ccccc1	.	i
CCN(CC(=O)NC1CCS(=O)(=O)C1)S(=O)(=O)c1cc(Br)ccc1Br (stereo not given)	0.33	i
O=C(CSc1nc2ccccc2s1)N1c2ccccc2Sc2ccc(C(F)(F)F)cc21	-6.5	-6.5*
CCCCCC(=O)N/N=C/c1ccco1	7.16*	i
